Results reported in PubChem BioAssay AID1471 (National Center for Advancing Translational Sciences (NCATS), 2008).
“And” between values parts separate entries of the source, which are not always exact repeats. Identical values can stand only once. Hit rate of the full screen: of about 230,000 compounds, about 310 (0.13%) were called active. Inconclusive results (about 2%) are left out. The entries come from a sample that favours actives as a whole. Values without a mark were called inactive. Calls follow the shape of the dose curve; as a rule, active = well fitted activation curve with a large enough effect; inconclusive = small, poorly fitted or top-dose-only effect; inactive = no such curve, though single readings can be large or run the other way.

assay: qHTS Multiplex Assay to Identify Dual Action Probes in a Cell Model of Huntington: Cytoprotection (ATP); settings: PC12 HTT-Q103 induced, ATP luminescence, 40 h; series mostly up to 56.4 µM; cytoprotection (ATP increase): at the top concentration; also: nearly all actives have a fitted effect of over 45% in size;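 as to cytoprotection (ATP increase): toxic huntingtin expression switched on by the ecdysone agonist tebufenozide; % of control where 0% means no effect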
Excerpt: NIH Chemical Genomics Center [NCGC]
NIH Molecular Libraries Probe Production centers Network [MLPCN]
Assay Submitter (PI): Wei Zheng
Huntington's disease is a neurodegenerative disorder caused by a trinucleotide repeat expansion in Exon 1 of the Huntingtin gene. The CAG trinucleotide encodes glutamine and polyglutamine expansions cause cell death in selective areas of the brain. Huntington polyglutamine repeats have the tendency to form aggregates which are observable in later stages of the disease. The exact nature of the aggregates, whether toxic, protective, or insignificant, is unclear.
A stable PC12 cell line containing a gene fusion of Exon 1 of the Huntingtin gene linked to GFP under the control of the inducible ecdysone promoter were used as the cell-based model of Huntington Disease for high throughput screening. Exon 1 of the Huntingtin gene contained an expansion of 103 polyglutamines (Q103) which, when expressed, caused cell death and distinct, bright GFP aggregates. The amount of cell death and the size and intensity of GFP aggregates increased over time and induction level. The cell death were quantified with a measurement of ATP content in the cells. A maximal 40-50% of cell death was observed when the Huntington gene was induced in this cell line.
We optimized this assay in a homogeneous 1536 well format. A quantitative high throughput screen (qHTS) was conducted on the PC12 cells which were induced to express the toxic fusion construct. Small molecules which prevented cell death were identified by using a luminescent ATP quantification method (Perkin Elmer's ATPlite).
PC12 cells stably containing a construct with an ecdysone inducible promoter expressing GFP fused to the exon 1 of HTTQ103 (Huntington protein which containing a 103 ployglutamine expansion) were used.
NCGC Assay Protocol Summary:
Sequence, Parameter, Description
1, Reagent, 5 uL 1500 cells/well 1536 TC treated White clear bottom plate
2, Compound, 23 nL Tebufenozide inducer (100 nM final) to all columns
3, Compound, 23 nL 40 uM to 0.5 nM Libraries
5, Reagent, 5 ul ATPLite cell death assay reagent
6, Detector, 4 sec integration with a Viewlux Luminescent
Media consisted of phenol red free DMEM + 5% equine serum (Hyclone # SH30072.03 ), 5% supplemented Bovine Calf Serum (Hyclone # SH30074.03 ), 1x pen/strep, no G418
Control columns: 1 = DMSO, 2= 2 uM teb dilns (1:1), 4 = 100 nM Teb inducer. Sample columns received 100 nM Teb.
Potency is read from the fitted curve at half-maximal effect.

Compared with `COC(=O)C(C(=O)OC)[C@@H](NC=O)c1ccccc1`, `COCCCNC(=O)C1CC(=O)N(CCc2ccccc2)C1` (stereo not drawn) is higher in “cytoprotection (ATP increase)” value: -30.4% for the first, -12% for the second.

First: COc1ccc2c(c1)O[C@@H](c1ccc3c(c1)OCO3)[C@H](OC(=O)NCCc1ccc(OC)c(OC)c1)C2=O
Second: COc1cccc([C@@H]2Oc3ccc(Br)cc3C(=O)[C@H]2OC(=O)NCCc2ccc(OC)c(OC)c2)c1
The “cytoprotection (ATP increase)” value of the first is lower: -180% for the first, -49.1% for the second.

Compared with `COc1cc2c(cc1OC)[C@@H](Cc1cc(OC)c(OC)c(OC)c1)[N+](C)(CCCOC(=O)CC/C=C/CCC(=O)OCCC[N+]1(C)CCc3cc(OC)c(OC)cc3[C@H]1Cc1cc(OC)c(OC)c(OC)c1)CC2` (stereo partly drawn), `C=C1c2cccc(OC)c2O[C@H](C(=O)OCC)[C@@H]1CCCCCC` is lower in “cytoprotection (ATP increase)” value: 6.54% for the first, -42.4% for the second.

Compared with `C=C(C(C)=O)C(O)c1cccs1` (stereo not drawn), `O=C(Nc1ccc(O)cc1)c1ccccc1O` is lower in “cytoprotection (ATP increase)” value: -12.9% for the first, -145% for the second.

First: CC(C)(Oc1ccc(C2CC2(Cl)Cl)cc1)C(=O)O (stereo not drawn)
Second: Cc1ccc(CC2(O)CCN(CCOc3ccc(O)cc3)CC2)cc1
The “cytoprotection (ATP increase)” value of the first is higher: 30.1% for the first, -66.8% for the second.

First: CCn1c(-c2ccncc2)n[nH]c1=S
Second: CCn1c(C(C)C)n[nH]c1=S
The “cytoprotection (ATP increase)” value of the first is higher: -8.17% for the first, -26.1% for the second.

Compared with `CC(C)=CCN1CCC2(CCc3ccccc32)CC1`, `O=C1OCCN1C(=O)[C@H]1[C@H](c2ccccc2)C(c2ccc(F)cc2)=NN1c1ccccc1` is lower in “cytoprotection (ATP increase)” value: -37.2% for the first, -95.6% for the second.

Compared with `O=P(O)(O)OC[C@H](O)CO`, `CC1=C2[C@@H](O)[C@H]([C@@H](C)C(=O)NCCC(C)C)CC[C@@]2(C)C=CC1=O` is higher in “cytoprotection (ATP increase)” value: 2.81% for the first, 16% for the second.

Going from `CC(C)(C)OC(=O)NCCCC1=CC2=CC(=O)C(C)(OC(=O)c3ccco3)C(=O)C2=CO1` (stereo not drawn) to `CC1(OC(=O)C2CCCC2)C(=O)C=C2C=C(c3ccc(C#N)cc3)OC=C2C1=O` (stereo not drawn), the “cytoprotection (ATP increase)” value rises from -5.66% to 14.5%.

Compared with `CCNC(=O)COC(=O)/C=C/c1c(C)nn(Cc2cccc(OC)c2)c1Cl`, `Cc1ccc(-c2ncc(Cl)cc2-c2ccc(S(C)(=O)=O)cc2)cn1` is higher in “cytoprotection (ATP increase)” value: -27% for the first, -6.4% for the second.

Going from `CN(C)c1nc(N)nc(Cn2nnc(-c3ccc(C(F)(F)F)cc3)n2)n1` to `C=C1O[C@@](CO)(n2cnc3c(N)ncnc32)[C@H](O)[C@@H]1O`, the “cytoprotection (ATP increase)” value falls from -14.2% to -56.7%.

Going from `CCCCC/C=C\C/C=C\C/C=C\CCCCCCC(N)=O` to `CCCCC/C=C\C/C=C\C/C=C\CCCCC(=O)NCC(=O)O`, the “cytoprotection (ATP increase)” value falls from 26.9% to 19.8%.

For `Cc1cc2oc(=O)cc(-c3ccccc3)c2c(C)c1/C=C/c1ccc(F)cc1`, the “cytoprotection (ATP increase)” value was 7.14%.

Compared with `CC1(OC(=O)c2ccc(Cl)nc2)C(=O)Cc2cc(-c3ccsc3)ncc2C1=O` (stereo not drawn), `COc1cccc(NC(=O)CN(C)CC(=O)Nc2ccc3c(c2)CCC3)c1` is higher in cytoprotection (ATP increase): -9.48% [at 10 µM] for the first, 19.6% [at 10 µM] for the second.

Compared with `CCN1C(=O)N[C@@H](CCc2ccccc2)C(C(=O)OC)=C1C`, `Cc1c(N=Nc2ccc(N(C)C)cc2)c(=O)n(-c2ccccc2)n1C` is lower in cytoprotection (ATP increase): -1.46% [at 10 µM] for the first, -1.47% [at 10 µM] for the second.

Compared with `Cc1ccc(Nc2nc(N)nc(CSc3nnc(C)s3)n2)cc1`, `COc1ccc(-c2nc3c(c4c2C[C@H](c2ccccc2)OC4)CN(S(=O)(=O)c2c(C)noc2C)CC3)c(C)c1` is lower in cytoprotection (ATP increase): 18.8% [at 10 µM] for the first, -10% [at 10 µM] for the second.

Compared with `CCOC(=O)C1CCCN(C(=O)c2cccc(S(=O)(=O)N3CCOCC3)c2)C1` (stereo not drawn), `C#CCCOC(=O)N1C2=NC(C(=O)OC)=C(C(=O)OC)[C@@H]3N(C)c4ccc(OC)cc4[C@]23C[C@H]1C(=O)OC` is lower in cytoprotection (ATP increase): 21.6% [at 10 µM] for the first, -19.2% [at 10 µM] for the second.

Compared with `COc1ccc(N=Nc2ccc(O)c(P(=O)(c3ccccc3)c3ccccc3)c2)cc1`, `O=C1/C(=C/c2cccs2)SC(=S)N1C1CCS(=O)(=O)C1` (stereo not drawn) is lower in cytoprotection (ATP increase): 13.4% [at 10 µM] for the first, -20.7% [at 10 µM] for the second.

For `C=CCOC(=O)NC(c1ccc(F)c(F)c1)C(C(=O)COC)C(=O)OC` (stereo not drawn), the cytoprotection (ATP increase) was “inactive”.
In the case of `COC(=O)C1(C(C)=O)CC2=CC[C@H]3C(=O)N(c4ccccc4)C(=O)[C@H]3[C@@H]2Cc2ccccc2[C@@H]1C[N+](=O)[O-]` (stereo partly drawn), the cytoprotection (ATP increase) was “inactive”.
With `COC(=O)C1=C(C(=O)OC)[C@@H]2N(C)c3ccccc3[C@@]23C[C@@H](C(=O)OC)N(C(C)=O)C3=N1` the cytoprotection (ATP increase) was 0.243% [at 10 µM] and 2.58% [at 10 µM].
In the case of `CCCCCCCC/C=C\CCCCCCCC(=O)OC[C@H](CO)OC(C)=O`, the cytoprotection (ATP increase) was “inactive”.
For `C/C=C1\C2C=C(C)CC1(N)c1ccc(=O)[nH]c1C2` (stereo not drawn), the cytoprotection (ATP increase) was “inactive”.
For `CCC(C)[C@@H](N)C(=O)O` (stereo partly drawn), the cytoprotection (ATP increase) was “inactive”.

In the case of `CCn1c(-c2ccoc2C)n[nH]c1=S`, the Potency was 5.62 µM (active).

With `C=CCC1CCC(=O)N2CCCC12` (stereo not drawn) the “cytoprotection (ATP increase)” value was 30.3% [at 96.6 µM].
